# From the supplement of paper PMC12669797
# Where “and” joins values, the source holds several entries; their conditions need not be identical. Equal entries are not always repeated. Structures can show the parent of a compound that is named as a salt. ± gives the standard deviation of the averaged measurements.
# Tests used:
# ES2 = test: cell viability relative to DMSO control (MTS) (fraction of DMSO control); higher = more viable cells / less growth inhibition; settings: 10 µM; 48 h
# Outline: (§1)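 A 367-compound […] library was tested at a final concentration of 10 µM on TOV-21G and ES2 clear cell carcinoma cells (5000 cells per well, 96-well plates, pre-grown 24 h), with control wells receiving vehicle only. Following 48 h of exposure, CellTiter 96 AQueous One Solution was used as the manufacturer directs. This MTS assay gives cell viability as a fraction of the vehicle control.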
# TOV-21G = test: as above; settings: 10 µM; 48 h
# Outline: as §1
smiles,measurement,setting,value
Cc1cc(N)c2ccccc2[n+]1CCCCCCCCCC[n+]1c(C)cc(N)c2ccccc21 [Dequalinium],cell viability,ES2,0.383
same,cell viability,TOV-21G,0.42
Nc1ncn([C@H]2C[C@H](O)[C@@H](CO)O2)c(=O)n1 [Decitabine],cell viability,ES2,0.757
same,cell viability,TOV-21G,1.11
CC(C)(C)c1nc2c3cc[nH]c(=O)c3c3cc(F)ccc3c2[nH]1 [JAK Inhibitor I],cell viability,ES2,0.561
same,cell viability,TOV-21G,0.662
CC(C)(C)NC(=O)[C@H]1CC[C@H]2[C@@H]3CC[C@H]4NC(=O)C=C[C@]4(C)[C@H]3CC[C@]12C [Finasteride],cell viability,ES2,1.3
same,cell viability,TOV-21G,0.952
C=CC[C@@H]1/C=C(\C)C[C@H](C)C[C@H](OC)[C@H]2O[C@@](O)(C(=O)C(=O)N3CCCC[C@H]3C(=O)O[C@H](/C(C)=C/[C@@H]3CC[C@@H](O)[C@H](OC)C3)[C@H](C)[C@@H](O)CC1=O)[C@H](C)C[C@@H]2OC,cell viability,ES2,0.941
same,cell viability,TOV-21G,0.964
Cc1[nH]c(/C=C2\C(=O)Nc3ccc(S(=O)(=O)N(C)c4cccc(Cl)c4)cc32)c(C)c1C(=O)N1CCN(C)CC1,cell viability,ES2,0.402
same,cell viability,TOV-21G,0.639
O=c1cc(-c2ccccc2)oc2cc(O)c(O)c(O)c12 [Baicalein],cell viability,ES2,0.916
same,cell viability,TOV-21G,0.821
N#CC[C@H](C1CCCC1)n1cc(-c2ncnc3[nH]ccc23)cn1 [Ruxolitinib],cell viability,ES2,0.979
same,cell viability,TOV-21G,0.776
COc1cc(O)c(CC=C(C)C)c(O)c1C(=O)/C=C/c1ccc(O)cc1 [Xanthohumol],cell viability,ES2,1.07
same,cell viability,TOV-21G,1.01
O=C1Nc2ccc(I)cc2/C1=C\c1cc(Br)c(O)c(Br)c1 [RAF1 kinase inhibitor I],cell viability,ES2,1.1
same,cell viability,TOV-21G,1.03
O=C([O-])c1ccccc1O.[Na+] [Sodium salicylate],cell viability,ES2,0.785
same,cell viability,TOV-21G,1.27
CCn1cc(C(=O)O)c(=O)c2ccc(C)nc21 [Nalidixic acid],cell viability,ES2,0.981
same,cell viability,TOV-21G,1.12
COc1cc2ncnc(Nc3ccc(NC(=O)c4ccccc4)cc3)c2cc1OC [Aurora kinase inhibitor II],cell viability,ES2,1.09
same,cell viability,TOV-21G,0.688
CNC(=O)c1ccc(N2C(=S)N(c3ccc(C#N)c(C(F)(F)F)c3)C(=O)C2(C)C)cc1F,cell viability,ES2,1.14
same,cell viability,TOV-21G,1.18
Cc1c(C)c2c(c(C)c1O)CCC(C)(COc1ccc(CC3SC(=O)NC3=O)cc1)O2 (stereo not drawn) [Troglitazone],cell viability,ES2,0.835
same,cell viability,TOV-21G,1.26
CC(/C=C/C(=O)NO)=C\[C@@H](C)C(=O)c1ccc(N(C)C)cc1 [Trichostatin A],cell viability,ES2,0.343
same,cell viability,TOV-21G,0.355
COc1ccc(CCN(C)CCCC(C#N)(c2ccc(OC)c(OC)c2)C(C)C)cc1OC (stereo not drawn) [Verapamil],cell viability,ES2,0.953
same,cell viability,TOV-21G,1.12
CCOC(=O)C1=C(N)Oc2ccc(Br)cc2C1C(C#N)C(=O)OCC (stereo not drawn),cell viability,ES2,1.04
same,cell viability,TOV-21G,0.998
Cc1ccc(NC(=O)c2ccc(CN3CCN(C)CC3)cc2)cc1Nc1nccc(-c2cccnc2)n1 [imatinib mesylate],cell viability,ES2,0.956
same,cell viability,TOV-21G,1.09
O=[N+]([O-])c1ccc(-c2nc(-c3ccc(F)cc3)c(-c3ccncc3)[nH]2)cc1,cell viability,ES2,0.835
same,cell viability,TOV-21G,0.976
CNCc1ccc(-c2[nH]c3cc(F)cc4c3c2CCNC4=O)cc1,cell viability,ES2,0.686
same,cell viability,TOV-21G,0.746
CC(C)C[C@H](NC(=O)[C@@H](O)[C@H](N)Cc1ccccc1)C(=O)O [Bestatin],cell viability,ES2,0.885
same,cell viability,TOV-21G,1.13
O=C(Nc1cccc(Nc2nccc(Nc3cccc(C(F)(F)F)c3)n2)c1)C1CC1 [Aurora kinase inhibitor III],cell viability,ES2,0.94
same,cell viability,TOV-21G,0.573
C[n+]1cc2c3c(ccc2c2ccc4cc5c(cc4c21)OCO5)OCO3 [Sanguinarine],cell viability,ES2,0.385
same,cell viability,TOV-21G,0.253
CN(C)CCCCC(=O)Nc1ccc(NC(=S)NC(=O)c2ccc(C(C)(C)C)cc2)cc1 [Tenovin-6],cell viability,ES2,0.406
same,cell viability,TOV-21G,0.274
C[C@@H](N)[C@H]1CC[C@H](C(=O)Nc2ccncc2)CC1,cell viability,ES2,1.09 and 0.911
same,cell viability,TOV-21G,0.922 and 0.973
O=C(Nc1cccc2cccnc12)c1ccc(N2C(=O)[C@@H]3[C@H](C2=O)[C@@H]2C=C[C@H]3C2)cc1 [IWR-1-endo],cell viability,ES2,0.998
same,cell viability,TOV-21G,0.582
CCCOc1ccccc1-c1nc2[nH]nnc2c(=O)[nH]1 [Zaprinast],cell viability,ES2,0.909
same,cell viability,TOV-21G,1.03
N=C(N)NC(=O)c1nc(Cl)c(N)nc1N [Amiloride],cell viability,ES2,1.16
same,cell viability,TOV-21G,1.24
CNC(=O)c1ccccc1Sc1ccc2c(/C=C/c3ccccn3)n[nH]c2c1 [Axitinib],cell viability,ES2,0.917
same,cell viability,TOV-21G,0.841
COc1nccc(-c2c(-c3ccc(F)cc3)ncn2C2CCC(O)CC2)n1 (stereo not drawn),cell viability,ES2,1.14
same,cell viability,TOV-21G,1.06
O=C1Cc2c([nH]c3ccc(Br)cc23)-c2ccccc2N1 [Kenpaullone],cell viability,ES2,0.701 ± 0.11
same,cell viability,TOV-21G,0.468 ± 0.048
Cn1c(=O)c2nc[nH]c2n(C)c1=O [Theophylline],cell viability,ES2,0.452
same,cell viability,TOV-21G,0.772
O=c1oc2c(O)c(O)cc3c(=O)oc4c(O)c(O)cc1c4c23 [Ellagic acid],cell viability,ES2,0.827
same,cell viability,TOV-21G,0.935
COC(=O)c1ccc(NCc2cc(O)ccc2O)cc1,cell viability,ES2,1.414 ± 0.0028
same,cell viability,TOV-21G,1.06 ± 0.026
"N#CCCc1ccc2c(c1)-c1[nH]c3ccc([N+](=O)[O-])cc3c1CC(=O)N2 [Alsterpaullone, 2-cyanoethyl]",cell viability,ES2,0.893
same,cell viability,TOV-21G,0.778
O=S(=O)(c1cccc2cnccc12)N1CCCNCC1,cell viability,ES2,0.979
same,cell viability,TOV-21G,1.04
CCCCCCCCCCCCCCOc1ccc(C(=O)O)o1,cell viability,ES2,1.21
same,cell viability,TOV-21G,0.947
CCCCN1C(=O)C2Cc3c([nH]c4ccccc34)C(c3cccc(O)c3)N2C1=O (stereo not drawn),cell viability,ES2,0.368
same,cell viability,TOV-21G,0.46
COc1cc2ncnc(Nc3ccc(F)c(Cl)c3)c2cc1OCCCN1CCOCC1 [gefitinib],cell viability,ES2,0.825
same,cell viability,TOV-21G,0.889
COc1cc2ncnc(Nc3cccc(Cl)c3)c2cc1OC,cell viability,ES2,1.04 ± 0.12
same,cell viability,TOV-21G,0.839 ± 0.24
CC(C)C[C@H](NC(=O)[C@H](Cc1ccccc1)NC(=O)c1cnccn1)B(O)O [bortezomib],cell viability,ES2,0.302
same,cell viability,TOV-21G,0.432
NC(=O)c1ccc(I)c([N+](=O)[O-])c1 [BSI-201 (Iniparib)],cell viability,ES2,0.778
same,cell viability,TOV-21G,1.29
O=C1C(SCCO)=C(SCCO)C(=O)c2ccccc21,cell viability,ES2,0.962
same,cell viability,TOV-21G,0.861
CCN(CC)CCCCNc1ncc2cc(-c3cc(OC)cc(OC)c3)c(NC(=O)NC(C)(C)C)nc2n1,cell viability,ES2,0.366
same,cell viability,TOV-21G,0.915
C/C=C/C=C\C=C/C(O)C(C)C(CCC(C)C1OC(=O)C=CC1C)OP(=O)(O)O (stereo not drawn) [Cytostatin],cell viability,ES2,0.34
same,cell viability,TOV-21G,0.344
CNC(=O)c1cc(Oc2ccc(NC(=O)Nc3ccc(Cl)c(C(F)(F)F)c3)cc2)ccn1 [sorafenib],cell viability,ES2,0.402
same,cell viability,TOV-21G,0.604
CCCS(=O)(=O)Nc1ccc(F)c(C(=O)c2c[nH]c3ncc(-c4ccc(Cl)cc4)cc23)c1F [Vemurafenib],cell viability,ES2,0.651
same,cell viability,TOV-21G,0.881
Oc1ccc(-c2nc(-c3ccc(F)cc3)c(-c3ccncc3)[nH]2)cc1,cell viability,ES2,0.468
same,cell viability,TOV-21G,0.806
Cc1ncc2ccccc2c1C#N [4-cyano-3-methylisoquinoline],cell viability,ES2,1.01
same,cell viability,TOV-21G,1
Nc1nc(Nc2ccc(S(N)(=O)=O)cc2)nn1C(=S)Nc1c(F)cccc1F [Cdk1/2 inhibitor III],cell viability,ES2,0.687
same,cell viability,TOV-21G,0.665
CC(ONC(=O)c1cc(C(F)(F)F)cc(C(F)(F)F)c1)C(=O)Nc1ccc(Cl)cc1 (stereo not drawn),cell viability,ES2,1.24
same,cell viability,TOV-21G,1.21
Cn1cnc2c(NCc3ccccc3)nc(NCCO)nc21 [Olomoucine],cell viability,ES2,1.25 ± 0.25
same,cell viability,TOV-21G,1.27 ± 0.17
CCC(=C/[C@H](C)C/C=C/C(C)=C/[C@@H](C)C(=O)[C@@H](C)[C@H](O)[C@@H](C)C/C(C)=C/C(=O)O)/C=C/[C@@H]1OC(=O)C=C[C@@H]1C [Leptomycin B*],cell viability,ES2,0.406
same,cell viability,TOV-21G,0.39
